Source: PubChem BioAssay
Rv3671c protease = inhibits the M. tuberculosis serine protease Rv3671c; AID 2606; inhibition, % at 5.96 µM; hit rate 0.048% among 320,000; in the data active means inhibition above about 38%;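 further: extracellular domain of Rv3671c used as enzyme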
Target sequence (P9WHR9 whole entry, looked up, the tested form may be a part): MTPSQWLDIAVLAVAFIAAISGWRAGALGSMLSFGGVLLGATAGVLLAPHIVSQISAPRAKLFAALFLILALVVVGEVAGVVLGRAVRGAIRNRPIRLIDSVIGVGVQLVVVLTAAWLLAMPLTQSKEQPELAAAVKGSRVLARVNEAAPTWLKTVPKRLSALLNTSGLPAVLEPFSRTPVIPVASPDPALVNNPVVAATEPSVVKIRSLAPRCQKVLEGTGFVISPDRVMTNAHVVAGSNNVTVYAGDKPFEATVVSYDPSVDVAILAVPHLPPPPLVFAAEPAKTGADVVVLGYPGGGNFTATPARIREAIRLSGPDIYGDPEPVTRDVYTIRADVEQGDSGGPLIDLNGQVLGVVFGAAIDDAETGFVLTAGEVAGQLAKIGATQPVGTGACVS
FadD28 binding = M. tuberculosis FadD28 bisubstrate binding inhibition. FadD28 bisubstrate probe binding, fluorescence polarization. inhibition, % at 12.5 µM. hit rate 0.22% among 360,000. AID 588549; in the data active means inhibition above about 8.5%, passing the limit was not always enough
BJeLR lethal = kills HRASV12-expressing BJeLR cells; hit rate 0.17% among 300,000; inhibition, % (no concentration beside the values); BJeLR (HRASV12) viability, CellTiter-Glo ATP luminescence, 48 h; in the data active means inhibition above about 50%
PrP UTR inh = inhibition of PrP 5' UTR reporter expression | cell-based PrP 5' UTR mRNA reporter, plate reader | inhibition, % (no concentration beside the values) | hit rate 0.35% among 340,000; in the data active means inhibition above about 52%
UGM FP inh = blocks M. tuberculosis UGM enzyme; purified UGM, fluorescence polarization probe displacement; inhibition, % at 10 µM; AID 504406; hit rate 0.06% among 320,000; P9WIQ1; in the data active means inhibition above about 10%, passing the limit was not always enough
RecA splice inh = Mtb RecA intein splicing inhibition; P9WHJ3; cell-free RecA intein splicing, fluorescence; inhibition, % (concentration not given with the values); hit rate 0.75% among 290,000; AID 2221; in the data active means inhibition above about 30%
Of the large screens only hits and unclear results are named; the others gave an inactive call. Shown are actives, neighbours in structure and some others; about 1.3% of the full set was active somewhere.

O=C(/C=C/[C@H]1O[C@@H](n2cnc3c(NC(=O)c4ccccc4)ncnc32)[C@H](O)[C@@H]1O)NCc1cccc2ccccc12	none (no result: Rv3671c protease, BJeLR lethal, PrP UTR inh, UGM FP inh, RecA splice inh)
CN(C)CCCNc1c2ccccc2nc2ccccc12	BJeLR lethal 69 (no result: PrP UTR inh)
CNS(=O)(=O)c1ccc(NC(=O)c2cnn3c(C(F)F)cc(-c4ccccc4)nc23)cc1	none
Oc1cccc2cc3cccc(O)c3c(O)c12	Rv3671c protease 37.8
COc1ccc(/C=C/c2cc(-c3ccc(C)cc3)o[n+]2C)cc1	BJeLR lethal 63
Cc1sc(NC(=S)NC(=O)c2ccco2)c(C(N)=O)c1C	none
COc1c2ccoc2c(OC)c2oc(=O)ccc12	none
Cn1cnc([N+](=O)[O-])c1Sc1ncnc2nc[nH]c12	BJeLR lethal 69
O=C(O)c1cccc2cccc(-c3c4ccc(=O)c(O)c-4oc4c(O)c(O)ccc34)c12	FadD28 binding 44 (no result: Rv3671c protease, BJeLR lethal, UGM FP inh, RecA splice inh)
CC(=O)Cn1ncc(Br)c(Br)c1=O	none (no result: Rv3671c protease, UGM FP inh)
CCCCCCCCCCCCCCC[C@@H](O)[C@@H](N)CO	FadD28 binding 48 (no result: Rv3671c protease, BJeLR lethal, UGM FP inh, RecA splice inh)
COCc1[nH]nc2c1C(c1ccc(OC)cc1)C(C#N)=C(N)O2 (configuration not stated)	RecA splice inh 58
O=C(c1cc(C2CC2)nn1-c1ccccc1)N1CCN(Cc2ccccc2)CC1	none (no result: Rv3671c protease, BJeLR lethal, PrP UTR inh, UGM FP inh, RecA splice inh)
CC(C)c1ccc(NC(=O)C(=O)C2C(=O)Nc3ccccc32)cc1 (configuration not stated)	FadD28 binding 15
O=[N+]([O-])c1ccccc1N/N=C\c1ccccc1Cl	BJeLR lethal 72.2
Cc1ccc(C(=O)NCc2ccc3c(c2)OCO3)c(Cl)c1	none (no result: Rv3671c protease, BJeLR lethal, PrP UTR inh, UGM FP inh, RecA splice inh)
CC(C)(C)c1ccc(NC(=O)C(=O)C2C(=O)Nc3ccccc32)cc1 (configuration not stated)	FadD28 binding 27
O=Cc1sc(=O)n(Cc2cccc(C(=O)O)c2)c1Cl	RecA splice inh 54
O=C(NCC1CCCCC1)c1ccc(F)c(S(=O)(=O)N2CCOCC2)c1	none (no result: BJeLR lethal, RecA splice inh)
COC(=O)C1=CC(C(=O)c2cccs2)=NN(c2ccc(OC)cc2)C1C(=O)OC (configuration not stated)	UGM FP inh 21
C[C@@H]1CN([C@@H](C)CO)C(=O)CCCn2nncc2CO[C@@H]1CN(C)S(=O)(=O)c1cccc(C#N)c1	none (no result: Rv3671c protease, BJeLR lethal, PrP UTR inh, UGM FP inh, RecA splice inh)
CN(c1ccccc1)c1ncnc2c1ncn2C	none (no result: Rv3671c protease, BJeLR lethal, UGM FP inh, RecA splice inh)
O[C@@H]1CN(Cc2cccs2)[C@@H](c2ccc(Cl)cc2)C[C@H]1n1cc(-c2ccc(F)cc2)nn1	none (no result: Rv3671c protease, BJeLR lethal, PrP UTR inh, UGM FP inh, RecA splice inh)
COc1cccc(CN(C)C(=O)c2cccc(S(=O)(=O)Nc3cccc(C)c3)c2)c1OC	none (no result: Rv3671c protease, BJeLR lethal, UGM FP inh, RecA splice inh)
O=P(CCCCCCCCCP(=O)(c1ccccc1)c1ccccc1)(c1ccccc1)c1ccccc1	RecA splice inh 60
Cc1csc(N/N=C/c2ccc(O)c([N+](=O)[O-])c2)n1	FadD28 binding 9.3
Clc1ccc(C=Cc2ccccn2)c(Cl)c1	none (no result: Rv3671c protease, BJeLR lethal, UGM FP inh, RecA splice inh)
CC(Oc1ccc(Cl)cc1Cl)c1nc(-c2ccc(NC(=O)c3cccnc3)cc2)no1 (configuration not stated)	BJeLR lethal 72.3
CCOc1ccc2noc3c2c1C(=O)c1ccccc1-3	UGM FP inh 21
Cc1nn(-c2ccccc2)c(Cl)c1/C=N/Nc1ccc(S(=O)(=O)Nc2ccccc2C(=O)O)cc1[N+](=O)[O-]	FadD28 binding 12.0
CCOc1cccc(C=NNc2ccc(S(=O)(=O)Nc3ccccc3C(=O)O)cc2[N+](=O)[O-])c1O	FadD28 binding 17.3 (no result: BJeLR lethal, RecA splice inh)
CN(Cc1cnc2nc(N)nc(N)c2n1)c1ccc(C(=O)N[C@@H](CCC(=O)O)C(=O)O)cc1	BJeLR lethal 76
CCOC(=O)C1(C)CCN1C(=O)c1ccc2c(c1)CCO2 (configuration not stated)	none (no result: Rv3671c protease, BJeLR lethal, PrP UTR inh, UGM FP inh, RecA splice inh)
Brc1ccc2[nH]ncc2c1	none
CCOc1cccc(/C=N/Nc2ccc(S(=O)(=O)N(CC)CC)cn2)c1O	BJeLR lethal 51.6
O=[N+]([O-])c1c(Nc2ccccc2O)ccc2nonc12	none
O=C(COC(=O)c1ccc([N+](=O)[O-])o1)NC1CCCC1	UGM FP inh 21 (no result: BJeLR lethal, RecA splice inh)
O=C(O)CCCN1C(=O)/C(=C/c2ccc(-c3nc4ccccc4s3)o2)SC1=S	FadD28 binding 8.6
O=C1NC(Cc2ccccc2)c2nc3cc(Cl)ccc3c(=O)n2-c2ncccc21 (configuration not stated)	none (no result: Rv3671c protease, BJeLR lethal, PrP UTR inh, UGM FP inh, RecA splice inh)
O=C(Nc1ccccc1)Nc1ccc(-n2ccc(C(F)(F)F)n2)cc1	none
Cn1nc(C(C)(C)C)cc1C(=O)Sc1cccc(Br)c1	RecA splice inh 42.7
CCCSc1nnc(NC(=O)CSc2sc3c(O)cc(=O)[nH]c3c2C#N)s1	FadD28 binding 15.8
CC(=O)OCCCNc1cc(Sc2nc3ccccc3s2)c2nonc2c1[N+](=O)[O-]	none
O=C(CSc1ccc(-c2nc3ccccc3[nH]2)cn1)Nc1ccc(S(=O)(=O)N2CCCC2)cc1	FadD28 binding 21.5
CCOC(=O)C1CCCN(c2ccc([N+](=O)[O-])c3nonc23)C1 (configuration not stated)	FadD28 binding 47.0 (no result: Rv3671c protease, UGM FP inh)
Oc1cnn(-c2ccccc2)c1	RecA splice inh 63.5
Cc1ccc(S(=O)(=O)N2CCCCC2)cc1NC(=O)CNc1ccccc1N1CCCC1=O	none (no result: FadD28 binding, BJeLR lethal, RecA splice inh)
Cc1cc(NC(=O)CSc2nnc(-c3ccccc3C)n2C)no1	none (no result: BJeLR lethal, RecA splice inh)
Oc1c(CN2CCc3ccccc3C2)cc(Cl)c2cccnc12	BJeLR lethal 65
c1ccc(-c2nc(N3CCCCCC3)nc(-n3ccnc3)n2)cc1	RecA splice inh 46
O=S(=O)(CCSc1ccccn1)c1nc2ccccc2s1	RecA splice inh 39.6
COc1ccc(NC(=O)C2Cc3c(-c4ccc5c(c4)OCO5)ccnc3O2)cc1 (configuration not stated)	none (no result: Rv3671c protease, BJeLR lethal, PrP UTR inh, UGM FP inh, RecA splice inh)
CSc1ccc(C2=C/C(=C3/SC(=S)NC3=O)c3ccccc3O2)cc1	none (no result: Rv3671c protease, BJeLR lethal, UGM FP inh, RecA splice inh)
COc1cc2c3nnc(-c4ccccc4)c-3cn(Cc3ccccc3F)c2cc1OC	UGM FP inh 10.9 (no result: FadD28 binding, BJeLR lethal, PrP UTR inh)
O=C(CN1C(=O)/C(=C/c2ccco2)SC1=S)Nc1ccc(O)c(C(=O)O)c1	FadD28 binding 36.3
CC(C)c1ccc(S(=O)(=O)N2CCC(C(=O)N3CCN(c4cccc(Cl)c4)CC3)CC2)cc1	none (no result: Rv3671c protease, BJeLR lethal, UGM FP inh, RecA splice inh)
CCc1nc2ccc(C(=O)Nc3ccc(Cl)c(Cl)c3)cn2c1N(C)Cc1ccc(OC)cc1	none (no result: Rv3671c protease, BJeLR lethal, PrP UTR inh, UGM FP inh, RecA splice inh)
Fc1ccc2[nH]c3c(Cl)ncnc3c2c1	none
CCCCNC(=O)C1(C)CCCCN1C(=O)c1ccno1 (configuration not stated)	none (no result: Rv3671c protease, BJeLR lethal, PrP UTR inh, UGM FP inh, RecA splice inh)
N#CC(c1cccc(Cl)c1)c1ccc2c(C(F)(F)F)cc(C(F)(F)F)nc2n1 (configuration not stated)	BJeLR lethal 76.0 (no result: UGM FP inh)
